This is an account of results in PubChem BioAssay (NCI).

The panel holds about 83,000 compounds, 20% with a hit somewhere; the sample as a whole holds those more often.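 A percent growth of 40 corresponds to 60% growth inhibition; 0 means no net growth; -100 means all cells died. Active threshold: below 10.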 Values without a mark were called inactive. Activity calls are given as the source filed them.

Some test systems named below: SK-MEL-2 melanoma; EKVX NSCLC; SN12C renal; UO-31 renal; TK-10 renal; ACHN renal; CAKI-1 renal; A498 renal; CCRF-CEM leukemia; MOLT-4 leukemia; SR leukemia; RPMI-8226 leukemia; OVCAR-8 ovarian; OVCAR-5 ovarian; OVCAR-4 ovarian; SK-OV-3 ovarian; IGROV1 ovarian; OVCAR-3 ovarian; HS 578T breast; NCI/ADR-RES ovarian.
Holding throughout (assay): NCI-60 one-dose screen, 48 h (100 = growth as untreated, 0 = no growth, -100 = all killed)
Holding throughout (details): 10 µM unless noted

With `C#CCOc1ccc2ncnc(N3CCC(NC(=O)CCl)CC3)c2c1`, the growth is 69.6% [8.25 µM] in the experiment with SK-MEL-2 melanoma; 72.7% [8.25 µM] in the experiment with EKVX NSCLC; 63.6% [8.25 µM] in the experiment on SN12C renal; 40.6% [8.25 µM] with UO-31 renal; 69% [8.25 µM] with TK-10 renal; 57.6% [8.25 µM] in the experiment on ACHN renal. The growth in the experiment on CAKI-1 renal was 71.4% [8.25 µM]; in the experiment on A498 renal, 29.9% [8.25 µM]; in the experiment with CCRF-CEM leukemia it was 39.8% [8.25 µM]; in the experiment on MOLT-4 leukemia it was 40.9% [8.25 µM]; in the experiment with SR leukemia it was 62.6% [8.25 µM]; with RPMI-8226 leukemia, 44.4% [8.25 µM]. The growth in the experiment with OVCAR-8 ovarian is 76.3% [8.25 µM]; with OVCAR-5 ovarian, 100% [8.25 µM]; in the experiment on OVCAR-4 ovarian it was 36.5% [8.25 µM]; in the experiment with SK-OV-3 ovarian, 69.6% [8.25 µM]; in the experiment on IGROV1 ovarian, 51.4% [8.25 µM]; with OVCAR-3 ovarian, 68.2% [8.25 µM]. Further, the growth in the experiment with HS 578T breast is 46.7% [8.25 µM]; with NCI/ADR-RES ovarian it was 88.2% [8.25 µM].

Regarding `Cc1ccc(/C=C2\SC(=S)N(CC(=O)NCCCN3CCOCC3)C2=O)cc1`, the growth with SK-MEL-2 melanoma was 107%; in the experiment on EKVX NSCLC it was 93.7%; in the experiment on SN12C renal, 92.1%; in the experiment with UO-31 renal, 83.9%; in the experiment with TK-10 renal, 117%; in the experiment on ACHN renal, 90.5%. The growth with CAKI-1 renal was 89.4%; with A498 renal, 96.1%; with CCRF-CEM leukemia, 104%; in the experiment with MOLT-4 leukemia it was 101%; in the experiment with SR leukemia, 97.2%; in the experiment with RPMI-8226 leukemia, 95.9%. Moreover, the growth with OVCAR-8 ovarian is 96.4%; in the experiment on OVCAR-5 ovarian it was 101%; with OVCAR-4 ovarian it was 91.3%; in the experiment on SK-OV-3 ovarian, 82.7%; in the experiment on IGROV1 ovarian, 107%; in the experiment on OVCAR-3 ovarian, 102%. Also, the figures for the growth in the experiment on HS 578T breast and with NCI/ADR-RES ovarian were 87.4% and 96.5%, respectively.

Turning to `NS(=O)(=O)c1ccc(CN=C2NC(=O)S/C2=C\c2ccc(Br)cc2)cc1`, the growth was 102% in the experiment on SK-MEL-2 melanoma; 103% in the experiment on EKVX NSCLC; 97.1% with SN12C renal; 88.8% in the experiment on UO-31 renal; 108% in the experiment with TK-10 renal; 102% in the experiment with ACHN renal. In addition, the growth in the experiment with CAKI-1 renal was 100%; in the experiment on A498 renal, 102%; with CCRF-CEM leukemia it was 95%; in the experiment with MOLT-4 leukemia it was 99.3%; in the experiment on SR leukemia, 119%; in the experiment on RPMI-8226 leukemia, 99.8%. The growth was 106% in the experiment on OVCAR-8 ovarian; 94.1% in the experiment on OVCAR-5 ovarian; 112% with OVCAR-4 ovarian; 94.3% in the experiment with SK-OV-3 ovarian; 96.9% in the experiment with IGROV1 ovarian; 106% in the experiment on OVCAR-3 ovarian. In addition, the growth in the experiment on HS 578T breast was 97.6%; in the experiment on NCI/ADR-RES ovarian, 105%.

Regarding `CCCc1cc(=O)n2c(C(=O)Nc3ccc(F)cc3)c(C(=O)Nc3ccc(F)cc3)sc2n1`, the growth in the experiment with SK-MEL-2 melanoma is 70.7% [30 µM]; with EKVX NSCLC it was 62.5% [30 µM]; in the experiment on SN12C renal, 65.7% [30 µM]; in the experiment with UO-31 renal, 19.3% [30 µM]; with TK-10 renal, 38.9% [30 µM]; with ACHN renal it was 48.4% [30 µM]. The growth was 44.3% [30 µM] in the experiment on CAKI-1 renal; 139% [30 µM] with A498 renal; 77.1% [30 µM] in the experiment with CCRF-CEM leukemia; 97.9% [30 µM] with MOLT-4 leukemia; 53.4% [30 µM] with SR leukemia; 78.2% [30 µM] with RPMI-8226 leukemia. For the same compound, the growth is 16.6% [30 µM] in the experiment on OVCAR-8 ovarian; 74.7% [30 µM] in the experiment with OVCAR-5 ovarian; 36.9% [30 µM] with OVCAR-4 ovarian; 48.5% [30 µM] in the experiment with SK-OV-3 ovarian; 72.6% [30 µM] in the experiment with IGROV1 ovarian; 35.3% [30 µM] in the experiment with OVCAR-3 ovarian. Also, the growth was 6.12% [30 µM] (active) in the experiment with HS 578T breast and 33% [30 µM] in the experiment on NCI/ADR-RES ovarian.

As to `COc1cc(-c2nn(C)nc2-c2cc3ccccc3s2)cc(OC)c1OC`, the growth in the experiment with SK-MEL-2 melanoma is 32.9%; in the experiment with EKVX NSCLC, 43.6%; in the experiment with SN12C renal it was 42.3%; with UO-31 renal, 40.4%; in the experiment on TK-10 renal it was 65%; in the experiment on ACHN renal it was 43.2%. In addition, the growth is 43.6% in the experiment on CAKI-1 renal; 1.32% (active) in the experiment on A498 renal; 17.5% in the experiment with CCRF-CEM leukemia; 11.7% in the experiment on MOLT-4 leukemia; 21.6% in the experiment on SR leukemia; 20.7% with RPMI-8226 leukemia. The growth is 28% in the experiment on OVCAR-8 ovarian; 57.2% in the experiment with OVCAR-5 ovarian; 57.1% in the experiment with OVCAR-4 ovarian; 21.2% in the experiment with SK-OV-3 ovarian; 39% in the experiment on IGROV1 ovarian; 0.446% (active) in the experiment on OVCAR-3 ovarian. Besides, the growth in the experiment with HS 578T breast was 19.3%; with NCI/ADR-RES ovarian it was 9.9% (active).

For `C=C1C(=O)O[C@H]2[C@H]1CC/C(COC(=O)c1cc3cc(OC)ccc3[nH]1)=C\CC[C@@]1(C)O[C@@H]21`, the growth in the experiment with SK-MEL-2 melanoma is -76.2% (active); in the experiment on EKVX NSCLC, -86.2% (active); with SN12C renal, -80.8% (active); in the experiment with UO-31 renal, -95.6% (active); in the experiment with TK-10 renal it was -97% (active); with ACHN renal, -93.9% (active). The growth with CAKI-1 renal is -95.1% (active); in the experiment on A498 renal, -95.3% (active); with CCRF-CEM leukemia, -21% (active); with MOLT-4 leukemia, -14.6% (active); in the experiment on SR leukemia it was -21.1% (active); in the experiment with RPMI-8226 leukemia it was -20.3% (active). Further, the growth in the experiment on OVCAR-8 ovarian is -66.9% (active); in the experiment on OVCAR-5 ovarian it was -58.6% (active); in the experiment on OVCAR-4 ovarian, -81.5% (active); with SK-OV-3 ovarian, 50.6%; in the experiment with IGROV1 ovarian, -77.1% (active); in the experiment with OVCAR-3 ovarian, -97.4% (active). Moreover, the figures for the growth in the experiment on HS 578T breast and in the experiment with NCI/ADR-RES ovarian were -3.89% (active) and -0.39% (active), respectively.
